The structures appear in SMILES notation. Values joined by “and” are separate entries in the source; they are usually repeats but may differ in a detail not shown here. Equal entries are not always repeated. Structures can show the parent of a compound that is named as a salt. Among all 1,800 compounds or so, about 50 (3%) showed activity. The full list was thinned out, with actives kept by preference. Unmarked numbers belong to inactive results.

This experiment concerns mouse p16Ink4a+/- lung fibroblasts (INKBRITE, bleomycin-injured). As to the kind of experiment: percentage of GFP+ (p16Ink4a+) fibroblasts among all cells in well; higher = less depletion of p16Ink4a+ cells, active = 20 or less. Particulars: 1 µM; 3 days.
Regarding `CC(C)C1CCC(C(=O)N[C@H](Cc2ccccc2)C(=O)O)CC1` (stereo partly specified) [Nateglinide], the “percentage of GFP+” value is 46.5%.

Take `COc1ccc(CNc2nc(N3CCC[C@H]3CO)ncc2C(=O)NCc2ncccn2)cc1Cl` [Avanafil]: the “percentage of GFP+” value is 46.5%.

On to `CC(C)C[C@@H](C=O)NC(=O)[C@H](CC(C)C)NC(=O)[C@H](CC(C)C)NC(=O)OCc1ccccc1`, for which the “percentage of GFP+” value is 7.69% (active).

Take `COc1ccc2[nH]c(S(=O)Cc3ncc(C)c(OC)c3C)nc2c1` (stereo unspecified) [Esomeprazole; Omeprazole]: the “percentage of GFP+” value is 43.4% and 32.8%.

In the case of `N=C(N)NC(=O)c1nc(Cl)c(N)nc1N` [Amiloride], the “percentage of GFP+” value was 33.1%.

As to `COC1=C2C[C@@H](C)C[C@H](OC)[C@H](O)[C@@H](C)/C=C(\C)[C@H](OC(N)=O)[C@@H](OC)/C=C/C=C(\C)C(=O)/N=C(/C=C1O)C2=O` [Geldanamycin], the “percentage of GFP+” value is 13.5% (active).

For `CN1CCN(CCOc2cc(OC3CCOCC3)c3c(Nc4c(Cl)ccc5c4OCO5)ncnc3c2)CC1` [Saracatinib], the “percentage of GFP+” value was 46.2%.

With `OC(CC1c2ccccc2-c2cncn21)C1CCCCC1` (stereo unspecified), the “percentage of GFP+” value was 43%.

For the molecule `Cn1c(=O)c2nc[nH]c2n(C)c1=O` [Aminophylline, Theophylline], the “percentage of GFP+” value is 44.7%.

On to `COc1ccc(-c2ccc3ncc4c(c3c2)n(-c2ccc(N3CCNCC3)c(C(F)(F)F)c2)c(=O)n4C)cn1`, for which the “percentage of GFP+” value is 10.6% (active).

Take `COC(=O)C1=C(C)N=C(C)/C(=C(/O)OC)C1c1ccccc1[N+](=O)[O-]` (stereo unspecified) [Nifedipine]: the “percentage of GFP+” value is 34.3%.

As to `C[C@@]1(c2cc(-c3cncnc3)c(F)cc2F)CCSC(N)=N1`, the “percentage of GFP+” value was 36.4%.

On to `COc1ccccc1N1CCN(CCN2C(=O)CC3(CCCC3)CC2=O)CC1` [Bmy 7378 Dihydrochloride], for which the “percentage of GFP+” value was 43.4%.

Regarding `C[C@H](Cn1cnc2c(N)ncnc21)OCP(=O)(O)O` [Tenofovir], the “percentage of GFP+” value was 36.4%.

Take `C=CC/N=C1\C(=O)C=C2NC(=O)/C(C)=C/C=C\[C@H](OC)[C@@H](OC(N)=O)/C(C)=C/[C@H](C)[C@@H](O)[C@@H](OC)C[C@H](C)CC1=C2O` [Tanespimycin]: the “percentage of GFP+” value was 11.8% (active).

Consider `CN[C@@H](C)C(=O)N[C@H](C(=O)N1CCC[C@H]1C(=O)Nc1snnc1-c1ccccc1)C1CCCCC1`, for which the “percentage of GFP+” value was 21.9%.

Turning to `N#Cc1ccc2[nH]c(O)c(-c3ccc(CN4CCOCC4)cn3)c2c1`, the “percentage of GFP+” value is 40.8%.

As to `CO[C@H]1/C=C\C=C(/C)C(=O)NC2=CC(=O)/C(=N\CCN(C)C)C(=C2O)C[C@@H](C)C[C@H](OC)[C@H](O)[C@@H](C)/C=C(\C)[C@@H]1OC(N)=O` [Alvespimycin], the “percentage of GFP+” value is 12.4% (active).

As for `CCCCOc1ccc(C(=O)CCN2CCCCC2)cc1` [Dyclonine], the “percentage of GFP+” value was 47.1%.

Take `N#C/C(=C\c1ccc(O)c(O)c1)C(=O)NCc1ccccc1` [Tyrphostin Ag 490]: the “percentage of GFP+” value is 42.9%.

Take `COc1ccc2c(c1)c(C1=C(c3c[nH]c4ccccc34)C(=O)NC1=O)cn2CCCN(C)C`: the “percentage of GFP+” value is 60.7%.

As for `Cc1cccc(CC(=O)N2CCc3c2ccc(-c2cn(C)c4ncnc(N)c24)c3F)n1`, the “percentage of GFP+” value is 45%.

In the case of `O=C(O)c1ccccc1` [Benzoic Acid], the “percentage of GFP+” value was 44.8%.

For the molecule `CC1(C)CC(=O)c2c(C(F)(F)F)nn(-c3ccc(C(N)=O)c(N[C@H]4CC[C@H](OC(=O)CN)CC4)c3)c2C1`, the “percentage of GFP+” value is 6.23% (active).

Turning to `CCN(Cc1ccncc1)C(=O)C(CO)c1ccccc1` (stereo unspecified) [Tropicamide], the “percentage of GFP+” value is 49.3%.

With `Cn1c(=O)c(F)c(Nc2ccc(I)cc2F)c2c(=O)n(C[C@@H](O)CO)cnc21`, the “percentage of GFP+” value was 28.4%.

`CCc1cnn2c(NCc3ccc[n+]([O-])c3)cc(N3CCCC[C@H]3CCO)nc12` [Dinaciclib]: the “percentage of GFP+” value was 13% (active).

As to `Cc1nc(-c2ccc(OCC(C)C)c(C#N)c2)sc1C(=O)O` [Febuxostat], the “percentage of GFP+” value is 42.1%.

Consider `OC1(c2ccc(Cl)c(C(F)(F)F)c2)CCN(CCCC(c2ccc(F)cc2)c2ccc(F)cc2)CC1` [Penfluridol], for which the “percentage of GFP+” value is 55.9%.

Turning to `CC(C(=O)O)c1ccc2c(c1)[nH]c1ccc(Cl)cc12` (stereo unspecified) [Carprofen], the “percentage of GFP+” value is 45.4%.

As for `C#Cc1cccc(Nc2ncnc3cc(OC)c(OCCCCCCC(=O)NO)cc23)c1`, the “percentage of GFP+” value is 37.4%.

For the molecule `CNC(=O)c1cc(Oc2ccc(NC(=O)Nc3cc(C(C)(C)C)nn3-c3ccc4ncccc4c3)c(F)c2)ccn1` [Rebastinib], the “percentage of GFP+” value was 39.9%.

On to `COc1cc([C@@H]2c3cc4c(cc3[C@@H](O[C@@H]3O[C@@H]5CO[C@@H](C)O[C@H]5[C@H](O)[C@H]3O)[C@H]3COC(=O)[C@H]23)OCO4)cc(OC)c1O` [Etoposide], for which the “percentage of GFP+” value was 19.3% (active).

Take `CCCCc1nc2cc(/C=C/C(=O)NO)ccc2n1CCN(CC)CC` [Pracinostat]: the “percentage of GFP+” value is 24.8%.

With `CCN(c1cc(-c2ccc(CN3CCOCC3)cc2)cc(C(=O)NCc2c(C)cc(C)nc2O)c1C)C1CCOCC1`, the “percentage of GFP+” value is 54.5%.

`CC(C)(C)C(=O)OCOP(=O)(COCCn1cnc2c(N)ncnc21)OCOC(=O)C(C)(C)C` [Adefovir Dipivoxil]: the “percentage of GFP+” value was 19.4% (active).

`CC(=O)C1=C(O)C=C2Oc3c(C(C)=O)c(O)c(C)c(O)c3[C@]2(C)C1=O` [(+)-Usniacin]: the “percentage of GFP+” value was 45.5%.

`Nc1ccccc1NC(=O)c1ccc(CNc2nccc(-c3cccnc3)n2)cc1` [Mocetinostat]: the “percentage of GFP+” value was 12.6% (active).

With `CCCCCCCCCCCC1=C(O)C(O)=CC(=O)C1=O` [Embelin], the “percentage of GFP+” value was 51.4%.

Regarding `COc1cc(OC)c(/C=C/S(=O)(=O)Cc2ccc(OC)c(NCC(=O)O)c2)c(OC)c1` [Rigosertib], the “percentage of GFP+” value is 27.9%.

As for `N=C(N)N/N=C/c1c(Cl)cccc1Cl` [Guanabenz], the “percentage of GFP+” value is 49.3%.

`CC(C)(C)c1cc(C(C)(C)C)c(NC(=O)c2cnc3ccccc3c2O)cc1O` [Ivacaftor]: the “percentage of GFP+” value is 38%.

Regarding `COc1cc(NC(=O)c2ccc(-c3ccc(Cl)cc3)o2)cc(OC)c1`, the “percentage of GFP+” value was 52%.

Consider `CCC(C)(Oc1ccc(C2(c3ccc(OC(C)(CC)C(=O)O)cc3)CCCCC2)cc1)C(=O)O` (stereo unspecified) [Clinofibrate], for which the “percentage of GFP+” value is 52.6%.

As for `CC(C)CN(C[C@@H](O)[C@H](Cc1ccccc1)NC(=O)O[C@H]1CO[C@H]2OCC[C@H]21)S(=O)(=O)c1ccc(N)cc1` [Darunavir], the “percentage of GFP+” value was 45.7%.

With `CC1(C)CC(=O)c2c(C(F)(F)F)nn(-c3ccc(C(N)=O)c(N[C@H]4CC[C@H](O)CC4)c3)c2C1`, the “percentage of GFP+” value was 6.92% (active).

Turning to `Cc1cnc(NC(=O)Nc2cc(Br)c(C)cc2OC[C@@H]2CNCCO2)cn1`, the “percentage of GFP+” value is 28.6%.

For `O=C(/C=C/c1ccc(CN(CCO)CCc2c[nH]c3ccccc23)cc1)NO` [Dacinostat], the “percentage of GFP+” value was 4.88% (active).

Regarding `CO[C@H]1C[C@@H]2CC[C@@H](C)[C@@](O)(O2)C(=O)C(=O)N2CCCC[C@H]2C(=O)O[C@H]([C@H](C)C[C@@H]2CC[C@@H](O)[C@H](OC)C2)CC(=O)[C@H](C)/C=C(\C)[C@@H](O)[C@@H](OC)C(=O)[C@H](C)C[C@H](C)/C=C/C=C/C=C/1C` [Rapamycin], the “percentage of GFP+” value was 37.8%.

Turning to `Cc1cccc(C)c1OCC(C)N` (stereo unspecified) [Mexiletine], the “percentage of GFP+” value was 46%.

Turning to `COc1ccc(-c2cc(=O)c3c(O)cc(O)cc3o2)cc1O` [Diosmetin], the “percentage of GFP+” value was 42.4%.

As for `OCC(O)CN1CCN(c2ccccc2)CC1` (stereo unspecified) [Dropropizine], the “percentage of GFP+” value is 51.5%.

Turning to `O=C[C@H](O)[C@@H](O)[C@H](O)[C@H](O)CO` [D-glucose], the “percentage of GFP+” value was 42.5%.

Take `Cc1c(-c2ccc(O)cc2)n(Cc2ccc(OCCN3CCCCCC3)cc2)c2ccc(O)cc12` [Bazedoxifene]: the “percentage of GFP+” value is 47.1%.

As for `Nc1ccccc1NC(=O)c1ccc(CNC(=O)OCc2cccnc2)cc1` [Entinostat], the “percentage of GFP+” value is 32%.

In the case of `Cc1cc(C#N)cc(C)c1Oc1nc(Nc2ccc(C#N)cc2)nc(N)c1Br` [Etravirine], the “percentage of GFP+” value is 35%.

For `O=C(/C=C/c1cccc(S(=O)(=O)Nc2ccccc2)c1)NO` [Belinostat], the “percentage of GFP+” value was 15.9% (active).

With `Cc1ccc([N+](=O)[O-])cc1S(=O)(=O)N(C)/N=C/c1cnc2ccc(Br)cn12`, the “percentage of GFP+” value was 3.79% (active).

Turning to `Cn1cc(CNCC2CCN(c3ncc(C(=O)NO)cn3)CC2)c2ccccc21` [Quisinostat], the “percentage of GFP+” value was 1.92% (active).

On to `CC(=O)c1cc([N+](=O)[O-])c(Sc2cccc(Cl)c2Cl)s1`, for which the “percentage of GFP+” value was 41.2%.

As for `C=C(c1ccc(C(=O)O)cc1)c1cc2c(cc1C)C(C)(C)CCC2(C)C` [Bexarotene], the “percentage of GFP+” value is 46%.

For the molecule `CC(C)c1nc(N(C)S(C)(=O)=O)nc(-c2ccc(F)cc2)c1/C=C/[C@@H](O)C[C@@H](O)CC(=O)O` [Rosuvastatin, Rosuvastatin Calcium], the “percentage of GFP+” value was 41.7%.

As for `CC(=O)N1CCN(CCOc2ccc(C3CCN(C4=Nn5c(nnc5C(F)(F)F)CC4)CC3)cc2)CC1`, the “percentage of GFP+” value was 43.8%.

Turning to `Cn1c(=O)c2c(ncn2CC2OCCO2)n(C)c1=O` [Doxofylline], the “percentage of GFP+” value is 41%.

For `Nc1ccn([C@@H]2O[C@H](CO)[C@@H](O)[C@@H]2O)c(=O)n1` [Cytarabine], the “percentage of GFP+” value is 26.8%.

Consider `CCN1/C(=C/C(C)=O)Sc2ccc(OC)cc21`, for which the “percentage of GFP+” value is 50.3%.

Regarding `COc1ccc2cc(-c3[nH]c(-c4ccc(S(C)=O)cc4)nc3-c3ccncc3)ccc2c1` (stereo unspecified) [Tie2 kinase inhibitor], the “percentage of GFP+” value was 43.3%.

For the molecule `CN1CCN(CCCN2c3ccccc3Sc3ccc(C(F)(F)F)cc32)CC1` [Trifluoperazine], the “percentage of GFP+” value was 52%.

For `CCOC(=O)[C@H](CCc1ccccc1)N[C@H]1CS[C@H](c2cccs2)CN(CC(=O)O)C1=O` [Temocapril], the “percentage of GFP+” value was 45.2%.

As to `CC(C)OC(=O)OCOP(=O)(CO[C@H](C)Cn1cnc2c(N)ncnc21)OCOC(=O)OC(C)C` [Tenofovir Disoproxil], the “percentage of GFP+” value is 37.9%.

Take `CC(C)(C)c1cc(/C=C(\C#N)C(N)=S)cc(C(C)(C)C)c1O` [Tyrphostin]: the “percentage of GFP+” value is 50.3%.

For the origin of these results see the supplement of paper PMC11060735.
